Assay outcomes from PubChem BioAssay.
Hits are enriched below; roughly 1.6% of the tested compounds scored in any of these assays.
KCNQ2 enhance: KCNQ2 (rat) channel potentiation; O88943; actives 0.54% (n = 310,000); AID 2239; B-score at 10 µM; CHO-K1 KCNQ2, FluxOR thallium flux fluorescence; hits give high values;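 active = fluorescence ratio B-score at least 3 SD of library B-scores, with initial fluorescence B-score within 3 of them, cut at about 5.3 in these data; same plate scores as AID 2156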;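 note: B-score of peak minus minimum over baseline fluorescence ratio after K+ and Tl+ stimulus; positive B-score means potentiation of KCNQ2 with more thallium influx and brighter signal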
Target sequence (O88943 whole entry, looked up): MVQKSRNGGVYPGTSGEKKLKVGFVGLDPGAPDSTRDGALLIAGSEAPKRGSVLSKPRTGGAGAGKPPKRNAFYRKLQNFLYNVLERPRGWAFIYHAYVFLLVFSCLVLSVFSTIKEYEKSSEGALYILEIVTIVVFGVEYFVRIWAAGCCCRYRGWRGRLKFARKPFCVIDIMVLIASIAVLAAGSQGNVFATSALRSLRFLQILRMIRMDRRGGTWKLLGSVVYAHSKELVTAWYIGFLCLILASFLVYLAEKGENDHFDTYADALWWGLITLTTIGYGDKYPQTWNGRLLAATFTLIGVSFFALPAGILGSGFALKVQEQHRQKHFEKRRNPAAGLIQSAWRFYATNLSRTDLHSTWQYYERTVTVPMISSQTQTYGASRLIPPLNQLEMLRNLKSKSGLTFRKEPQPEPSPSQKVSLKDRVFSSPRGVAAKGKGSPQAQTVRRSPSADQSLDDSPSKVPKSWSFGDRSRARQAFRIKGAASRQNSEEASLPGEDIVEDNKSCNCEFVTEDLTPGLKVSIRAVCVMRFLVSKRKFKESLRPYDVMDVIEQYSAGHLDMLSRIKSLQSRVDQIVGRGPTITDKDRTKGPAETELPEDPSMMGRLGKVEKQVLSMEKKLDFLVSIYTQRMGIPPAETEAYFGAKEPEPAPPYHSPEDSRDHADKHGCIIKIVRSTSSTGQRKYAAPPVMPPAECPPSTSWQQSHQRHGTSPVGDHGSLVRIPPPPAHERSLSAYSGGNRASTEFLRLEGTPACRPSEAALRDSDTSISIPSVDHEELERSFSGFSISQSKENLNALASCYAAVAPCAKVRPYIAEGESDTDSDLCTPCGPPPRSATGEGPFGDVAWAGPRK
KCNQ2 block: blocks the rat KCNQ2 potassium channel; AID 2156; O88943; CHO-K1 KCNQ2, FluxOR thallium flux, 20 min; hits give low values; actives 1.1% (n = 310,000); B-score at 10 µM;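 active = fluorescence ratio B-score at most minus 3 library SDs, with starting brightness B-score within 2 library SDs, cut at about -5.5 in these data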
* hit, by the source's call; i = inactive; . = no result given.

SMILES | KCNQ2 enhance | KCNQ2 block
Cc1cc(C)c2c(NC(=O)CCl)nn(C)c2n1 | 0.1 | i
COc1cc(-c2nnc(SCC(=O)N3c4ccccc4Sc4ccccc43)o2)cc(OC)c1OC | . | i
CCOc1cc(CNn2cnnc2)cc(Br)c1OCC(=O)NC(C)(C)C | 0.87 | i
Nc1no[n+]([O-])c1-c1ccccc1 | 1.21 | i
Cc1ccc2c(c1)c1c3n2CCCNC3CCC1 (centres undefined) | . | i
CCOC(=O)c1c(NC(=O)/C=C/C(=O)O)sc(C)c1-c1ccc(C(C)(C)C)cc1 | 7* | i
COc1cccc(/C=N/NC(=O)CSc2nnc(C)n2-c2ccccc2)c1O | . | i
COc1ccc(CC(=O)NNC(=O)c2ccc(NC(C)=O)cc2)cc1 | 0.3 | i
CCCCN(C)CCn1c(=S)[nH]c2cc(OCC)c(OCC)cc2c1=O | 5.4* | i
COc1ccc(NC(=O)c2cc3c(Cl)nc4ccccc4c3s2)c(OC)c1 | 0.8 | i
Cc1sc2nc(C(C)C)nc(SCC(=O)N3CCN(C(=O)c4ccco4)CC3)c2c1C | 13* | i
CC[C@@H](C(=O)[C@@H](C)[C@@H](O)[C@H](C)CCc1ccc(C)c(O)c1C(=O)O)[C@H]1O[C@](CC)([C@H]2CC[C@](O)(CC)[C@H](C)O2)C[C@@H]1C | 27.4* | i
COc1cccc(/C=N/NC(=O)c2c(-c3ccccc3)noc2C)c1O | . | i
NC(=NCCc1c[nH]c2ccccc12)NC(=O)c1ccc(Cl)cc1 | -5.69 | -5.69*
Clc1ccc(OCCN2CCN(c3ncnc4sccc34)CC2)cc1 | -6.05 | -6.05*
CCN1C(=O)[C@@H]2[C@@H](c3ccc(-c4cccc(Cl)c4)c(OC)c3)N3CCCC[C@@]3(C(=O)OC)[C@@H]2C1=O | . | i
COc1ccccc1-c1nnc(C2CCN(S(=O)(=O)c3ccccc3[N+](=O)[O-])CC2)o1 | . | i
O=C(CCc1ccccc1)c1ccc2c(c1)OCCCO2 | . | i
CCCCn1c(N)c(N(CCOC)C(=O)c2ccc(F)c(S(=O)(=O)N3CCOCC3)c2)c(=O)[nH]c1=O | 0.88 | i
Oc1[nH]c2c(Cl)cc(Cl)cc2c1N=NC(=S)NCC1CCCO1 (centres undefined) | 10.9* | i
CCC(=O)c1ccc(OCC(=O)OCC(=O)NCC2CCCCC2)cc1 | 0.17 | i
CCOC(=O)c1c(S(=O)(=O)NCC(=O)Nc2cc(C)ccn2)c(C)n(C)c1C | . | i
COc1ccc(/C=N/NC(=O)CN(C)C(=O)OCc2ccccc2)cc1OC | 0.57 | i
O=C(CSc1nnc(Cc2cccs2)n1C1CCCCC1)N1CCCc2ccccc21 | -6.45 | -6.45*
COc1cc(-c2csc(N3CCOCC3)n2)cc(OC)c1OC | 0.33 | i
SMILES | KCNQ2 enhance | KCNQ2 block
Cc1cc(NC(=O)Cn2nc(C)c([N+](=O)[O-])c2C)no1 | . | i
Cc1nn(C(C)C(=O)NCCCN(Cc2ccccc2)C(C)C)c(=O)c2c1sc1ccccc12 (centres undefined) | 0.8 | i
COc1ccc(CCNC(=O)c2ccccc2N(C)S(=O)(=O)c2ccccc2)cc1 | 0.14 | i
CCc1ccc(NC(=O)CSc2nc3ccccc3c(=O)n2CCCN2CCC(C)CC2)cc1 | . | i
CCCC1(C(=O)OC)NC(c2ccc(OC)cc2OC)C2C(=O)N(c3cccc(C(C)=O)c3)C(=O)C21 (centres undefined) | -5.86 | -5.86*
COC(=O)c1cc(OC)c(OC)cc1NC(=O)c1cc(-c2ccccc2)nc2ccccc12 | . | i
CN(CC(=O)Nc1c(Cl)cccc1Cl)C(=O)c1sccc1-c1ccccc1 | 0.89 | i
CCCNC(=O)c1ccccc1NC(=O)c1ccccc1N(C)S(=O)(=O)c1ccccc1 | . | i
Cn1c(SCC(=O)NCc2ccco2)nnc1C1CCCC1 | 0.28 | i
CCCC1(C(=O)OC)NC(c2ccc(OC)c(OC)c2)C2C(=O)N(c3cccc(C(C)=O)c3)C(=O)C21 (centres undefined) | . | i
CC(=O)c1sc(NC(=O)C2CSC3(C)CCC(=O)N23)nc1-c1ccccc1 (centres undefined) | . | i
Cc1ccc(CNC(=S)Nc2cc(C)ccc2OC(F)F)cc1 | . | i
CC1CN(Cc2ccccc2)C(C)CC1O (centres undefined) | . | i
Fc1cccc(-c2cc3nc4c(c(N5CCC6(CC5)OCCO6)n3n2)CCCC4)c1 | -6.56 | -6.56*
CC(=O)N(C1=C(Cl)C(=O)c2ccccc2C1=O)C1CCCCC1 | -5.65 | -5.65*
CCN(CC)S(=O)(=O)c1ccc(NC(=O)[C@@H](NC(=O)c2cc(OC)cc(OC)c2)C(C)C)cc1 | . | i
CC(=O)N1CCN(c2cc(N3CCCC3)c(F)cc2[N+](=O)[O-])CC1 | . | i
CCCc1nc(NCc2ccccc2)c(C#N)c2c1CCCC2 | . | i
CC(=O)N1CCN(C(=O)c2cc(S(=O)(=O)N(C)c3ccc(F)cc3)ccc2Cl)CC1 | . | i
CCCc1ccc(OCc2ccc(C(=O)O)o2)c(OC)c1 | 0.16 | i
CCOC(=O)C1CCN(c2c(C(=O)c3ccccc3)cnc3ccc(Cl)cc23)CC1 | -5.58 | -5.58*
CCC(C)NC(=O)CCc1c(C)nc2c(c(C)nn2-c2ccccc2)c1C (centres undefined) | 1.95 | i
COc1ccc(S(=O)(=O)NNC(=O)C23CC4CC(CC(C4)C2)C3)cc1 | . | i
CN(c1ccccc1)S(=O)(=O)c1cccc(Cl)c1Cl | -5.61 | -5.61*
COC(=O)c1ccc(CNC(=O)COC(=O)CC23CC4CC(CC(Br)(C4)C2)C3)cc1 | 0.3 | i
SMILES | KCNQ2 enhance | KCNQ2 block
Cc1ccc(C(=O)NC(C)C2CC3CCC2C3)c(C)c1 (centres undefined) | -7.72 | -7.72*
COc1ccc(NC(=O)C2CCCN(S(=O)(=O)c3ccccc3)C2)c(OC)c1 (centres undefined) | . | i
CC(=O)c1c(C)[nH]c(C(=O)Nc2nc(-c3ccc(Cl)cc3)cs2)c1C | 0.73 | i
O=C(Nc1nc2n(n1)C(c1ccccc1)CC(c1ccc(Cl)cc1)N2)c1ccco1 (centres undefined) | -7.25 | -7.25*
N#C/C(=C/c1ccc(N2CCCCCC2)o1)c1ccc(F)cc1 | -7.01 | -7.01*
COCC(C)NS(=O)(=O)c1ccc(C(=O)NC(Cc2ccccc2)c2ccccc2)cc1 (centres undefined) | -7.78 | -7.78*
NC(N)=N/N=C/c1ccc(OCc2ccccc2Cl)cc1 | -6.23 | -6.23*
COc1cccc(NC(=O)c2cc3cccc(OC)c3o/c2=N\O)c1 | -7.13 | -7.13*
O=C(c1ccc2c(=O)n3c(nc2c1)CCCCC3)N1CCN(c2ccc([N+](=O)[O-])cc2)CC1 | . | i
CN(C)S(=O)(=O)c1cccc(C(=O)Nc2ccccc2Cl)c1 | 0.02 | i
Cc1cccc(OCc2n(CC(=O)OC3CC(C)CCC3C(C)C)c3ccccc3[n+]2C)c1 (centres undefined) | -6.28 | -6.28*
CCOC(=O)N1CCC(N2CCCC(C(=O)c3ccccc3OC)C2)CC1 (centres undefined) | . | i
COc1ccc(S(=O)(=O)N2CCCC2)cc1C(C)C | -6.94 | -6.94*
COCCNc1c(-c2cc3ccc(C)c(C)c3[nH]c2=O)nc2ccccn12 | 2.85 | i
Cc1cc(C)nc(NC(=O)c2cc(-c3ccc(C)s3)nc3ccccc23)c1 | . | i
CNC(=S)n1cnc(N)n1 | 0.14 | i
Cc1cc(C)c(S(=O)(=O)N2CCN(C(=O)CN3C(=O)NC4(CCCC4)C3=O)CC2)c(C)c1 | 1.08 | i
CCCCCCCC(=O)N/N=C/c1ccc(Br)cc1 | 0.99 | i
Cc1cc(C)n(-c2nc3ccccc3nc2NCCc2ccccc2)n1 | -7.46 | -7.46*
CCOC(=O)C(C)/C(C)=N/NC(=O)CCC(=O)Nc1cc(C)ccc1C (centres undefined) | 0.13 | i
CCNc1ccc(Br)cc(C(=O)/C=C/c2ccc(Cl)cc2Cl)c1=O | -5.82 | -5.82*
